About 3,000 (1%) of roughly 290,000 compounds were called active. This is one part of a sample in which actives are shown more often than they occur. Values without a mark were called inactive. Cut-off read from the data, not from the text of the source: active = inhibition mostly above about 36% (no sharp cut-off); inactive = mostly below about 34%.
Assay: inhibition of NOD1-driven NF-kB reporter – cell-based, luminescence, uHTS, primary screen (AID 1578);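 note: HEK-293T reporter cells stimulated with the NOD1 agonist gamma-tri-DAP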
Conditions: NOD1-driven NF-kB luciferase reporter cells, at 4 µM, active compounds read high

SMILES | inhibition
CCCOC(=O)c1ccc(Cl)c(NC(=O)c2ccc(-c3ccccc3)cc2)c1 | 3.5%
CCOC(=O)CN1C(=O)S/C(=C/c2ccc(O)c([N+](=O)[O-])c2)C1=O | -4.5%
Cc1ccc(OCC(O)CNC2CCCC2)c(C)c1 (stereo unspecified) | 0%
O=c1oc2ccccc2cc1-c1cn2ccccc2n1 | 64.7% (active)
Cc1ccc(N(c2ncnc(N)c2[N+](=O)[O-])C2CCCCC2)cc1 | 22.2%
CNC(=O)Nc1cccc(C(F)(F)F)c1 | -23%
CCn1c(C)nc2cc(C(=O)NNC(=O)Nc3cccc(Cl)c3)ccc21 | -5.3%
Cc1cc(C=C2C(=O)c3ccccc3C2=O)c(C)n1-c1ccccc1 | 32.4%
CC(=O)c1cccc(NC(=O)Cn2cnc(S(=O)(=O)N3CCOCC3)c2)c1 | -18.3%
CC(=O)c1cccc(NC(=O)N2CCCCCC2)c1 | -8.3%
COc1ccc(C2CC(c3cccs3)=NN2S(C)(=O)=O)cc1 (stereo unspecified) | -18%
Cc1cc(C)c2nc(C(F)(F)F)c(C#N)c(N)c2c1 | 76.9% (active)
COc1ccccc1C(=O)N/C(=C\c1cn(S(=O)(=O)N(C)C)c2ccccc12)C(=O)NCCN1CCOCC1 | -15%
CCCCCn1ccc(=N)cc1 | 13.1%
CCCC(=O)NC(C)c1nc2ccccc2n1C(C)C (stereo unspecified) | -2.5%
Cc1cc(C=C2C(=O)CCCC2=O)c(C)n1-c1ccccc1 | -19.3%
CC1CC(=O)C2=C(C1)Nc1ccccc1N=C2 (stereo unspecified) | 11.1%
O=C1C=C(NCc2ccccc2)c2ccccc2C1=O | 78.8% (active)
COc1cc(O)c(C(=O)/C=C/c2ccccc2)c(OC)c1 | 1.3%
Cc1ccc2c(c1)c(=O)c1c3n2CCN(C(=O)CCl)C3CC1 (stereo unspecified) | 105% (active)
CC1=NNC(=O)/C1=C\c1cn(-c2ccccc2)nc1-c1ccc(Cl)cc1 | -47.4%

SMILES | inhibition
CC(=O)N1CCN=C1SCc1ccccc1Cl | 1.2%
Cc1cccc2c(N)c3c(nc12)CCCC3 (tested in a mixture with another compound) | 53.2% (active)
COc1ccc2cnn(-c3ccc(OC(F)(F)F)cc3)c(=O)c2c1OC | -0.3%
CCOC(=O)CC1C(=O)NCCN1c1nc2c(C)cccn2c(=O)c1/C=C1\SC(=S)N(C(C)CC)C1=O (stereo unspecified) | 35.4% (active)
CCOC(=O)Cc1csc(NC(=O)c2sc3nc4cc(C)ccc4cc3c2N)n1 | -55.6%
Cc1cc(C)c(C(=O)COC(=O)CCNS(=O)(=O)c2c(Cl)cccc2Cl)cc1C | -13.2%
Cc1ccc(C(=O)CC(=O)c2ccccc2)cc1 | -42.7%
O=C(N/N=C/c1cn(-c2cccs2)nc1-c1ccccc1)c1ccccc1Br | -30.5%
Cc1ccc(S(=O)(=O)CCSc2n[nH]c(=O)n2-c2ccccc2)cc1 | -6.8%
CCCNC(=O)C(=O)NCC1CCCN1CC (stereo unspecified) | -18.5%
O=[N+]([O-])c1ccc(Nc2ccccc2O)c2nonc12 | -3.2%
CC1=Nn2c(nc(-c3ccccc3)c2-c2ccccc2)NC(=O)C1Br (stereo unspecified) | 1.4%
CNc1nc2ccccc2n1N | 47%
COc1ccc(C(CC(=O)c2ccccc2)CC(=O)c2ccccc2)cc1OC | -7.4%
COc1ccc(/C=C/c2cc(C(F)(F)F)[nH]c(=O)n2)cc1OC | 44.3%
Cc1ccc(NC(=S)N(Cc2ccc(Br)cc2)Cc2ccc(C(=O)O)cc2)cc1C | -22.8%
Cc1ccc(C(=O)N(Cc2cccnc2)Cc2cc3cc(C)ccc3n3nnnc23)cc1 | 52% (active)
O=[N+]([O-])c1ccc(Sc2cccc[n+]2[O-])c2nonc12 | 106% (active)
COc1cccc(NC(=O)C2CCN(S(=O)(=O)c3ccc4c(c3)CC(C)N4C(C)=O)CC2)c1 (stereo unspecified) | -22.9%
CCC1CCC(C(=O)NC(C(=O)NCCN2CCOCC2)C(C)C)CC1 (stereo unspecified) | -24.4%
Cc1ccccc1-n1nc2c(c1NC(=O)c1c(-c3ccccc3Cl)noc1C)CS(=O)(=O)C2 | -10.3%

SMILES | inhibition
c1ccc2c(c1)CCN(c1ncnc3c1[nH]c1ccccc13)C2 | 81.6%
CCOc1ccc(/C=C/C(=O)C(C(N)=O)=C2SCCS2)cc1 | 8.8%
CCn1c2c(c3cc(Br)ccc31)CCC/C2=N\O | 15.3%
Cc1ccccc1Cn1nc(C)c(NC(=O)/C=C/c2cnn(C)c2C)c1C | -19.1%
COc1ccc(-c2nnc(Nc3nc4c(OC)cccc4s3)o2)cc1 | -20.8%
O=C(Cn1ncc(Cl)c(Cl)c1=O)N1CCOCC1 | 6.8%
CCCn1nnnc1SCC(=O)N1CCCc2ccccc21 | -20%
COc1cc(C(=O)Nc2ccc(Nc3ccccc3)cc2)cc(OC)c1OC | -1.1%
CCCCn1c(=O)[nH]c(=O)c2c1nc(Cn1ncc(Cl)c(Cl)c1=O)n2CCC | 85% (active)
COc1ccc2nc(NC(=O)c3cccs3)sc2c1 | -15.7%
CC(C)[C@@H]1COC(c2cccc(C3=N[C@H](C(C)C)CO3)c2)=N1 | -29%
CCc1ccc(CNc2ccc3c(c2)ncn3CC)cc1 | -16.7%
CCOC(=O)c1c(C2CC2)csc1NC(=O)COC(=O)c1cc(OC)c(OC)cc1[N+](=O)[O-] | -39.9%
Cc1c(/C=C/C(=O)c2cccs2)cnn1C | 20.7%
CO/N=C(/CS(=O)c1ccc(Br)cc1)c1ccc(OC)cc1 (stereo unspecified) | -16%
Cc1cc(C)c(NC(=O)C(C)N2CCCCCC2)c(C)c1 (stereo unspecified) | 39.1%
O=C(CN1CCCCC1)N1c2ccccc2CCc2ccccc21 | 7.5%
Cc1cc(N/N=C/c2ccccc2F)nc(NCc2ccccc2)n1 | -2.7%
Cc1cccc(NC(=O)C2COc3ccccc3O2)c1 (stereo unspecified) | -23%

— PubChem BioAssay AID1578 (Sanford-Burnham Center for Chemical Genomics, 2009)
